This is a sample that favours compounds with a hit; in the whole collection about 8.7% have one here.
Vaccinia Venus = vaccinia inhibition (Venus reporter); Vaccinia virus Venus reporter expression, fluorescence; Potency, µM (top dose mostly 36.5 µM), most hits filed as inhibitors; 0.46% of 330,000 active; calls by dose curve; tested in A549 cells; further: nearly all actives have a fitted effect of over 30% in size
Pf growth 48h = P. falciparum growth inhibition at 48 hours (one generation); P. falciparum luciferase growth in erythrocytes, 48 h; Potency, µM (series often up to 28.7 µM), usual class: inhibitors; 5.9% of 310,000 active; AID 504832
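Luciferase-expressing parasites in RBCs, 2% Hct / 0.1% parasitemia final; RPMI 1640 + 0.5% Albumax; 37 C, 5% CO2, one generation; luminescence read-out, lower signal = inhibition.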
AMA1-RON2 inh = AMA1-RON2 (P. falciparum) interaction inhibition; AID 720542; AlphaScreen AMA1-biotinylated RON2 peptide binding; Potency, µM (titrated, usually from 58.2 µM), actives largely listed as inhibitors; 0.2% of 360,000 active; further: nearly all actives have a fitted effect of over 45% in size
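AMA1 (3D7) with his tag at 25 nM final met compounds first, then biotinylated RON2 peptide at 25 nM; detection used donor plus acceptor beads, 10 µg/mL apiece, read by AlphaScreen after 30 min at room temperature.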
Pf growth 96h = P. falciparum growth inhibition at 96 hour, primary screen for plastid delayed-death inhibitors. AID 504834. P. falciparum luciferase reporter growth, 96 h. Potency, µM (series often up to 28.7 µM), hits mostly inhibitors. 6.9% of 320,000 active
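Two-generation exposure (96 h) targets delayed-death phenotype. Reporter parasites carrying integrated firefly luciferase, in red cells at 2% hematocrit and 0.05% parasitemia final, kept at 37 C, 5% CO2; luminescence loss indicates inhibition.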
VACV mCherry inh = inhibitors of vaccinia virus infection (mCherry reporter signal); 0.63% of 310,000 active; Potency, µM (highest dose often 36.5 µM), actives largely listed as inhibitors; Vaccinia virus mCherry reporter infection, fluorescence; calls by dose curve; tested in A549 cells; further: nearly all actives have a fitted effect of over 35% in size
Large screens that a line does not name were inactive. Unless noted, the call rests on the fitted dose curve; in most records, active means well fitted curve in the direction sought with a large enough effect; inconclusive means small, poorly fitted or top-dose-only effect, or another doubt; inactive means no such curve, though single readings can be large; an effect the other way counts as inactive or inconclusive.

CCc1cccc(NC(=O)CCCn2nc(CC)n3c(cc4occc43)c2=O)c1	Pf growth 48h inconclusive, Pf growth 96h 11.7µM (no result: Vaccinia Venus, VACV mCherry inh)
O=C(C1CCCN1S(=O)(=O)c1cccc2nsnc12)N1CCCCC1 (stereo not given)	none
Fc1ccc(-n2cc(-c3ccccc3)c3c(NN4CCOCC4)ncnc32)cc1	Pf growth 48h 15µM, Pf growth 96h inconclusive, VACV mCherry inh inconclusive
C#CCOCCOCCOCCNc1nc(N2CCOCC2)nc(N2CCN(C(=O)CCCCCCCCCCNC(=O)[C@H]([C@@H](C)CC)n3cc(CCCCN=C(N)N)nn3)CC2)n1	Vaccinia Venus inconclusive, Pf growth 48h 0.37µM, Pf growth 96h 0.52µM, VACV mCherry inh inconclusive
CCOC(=O)c1ccc(Nc2cc(C)nc(-c3ccccc3)n2)cc1	Vaccinia Venus inconclusive, Pf growth 48h 10.4µM, VACV mCherry inh inconclusive
CC(C)C[C@H]1C(=O)N2CCC[C@H]2[C@]2(O)O[C@](NC(=O)[C@@H]3C=C4c5cccc6[nH]c(Br)c(c56)CC4N(C)C3)(C(C)C)C(=O)N12 (stereo not given in full)	Vaccinia Venus inconclusive, Pf growth 48h 2.3µM, Pf growth 96h 4.1µM
Cc1nc(Oc2ccc(S(=O)(=O)N3CCOCC3)cc2Cl)c2c3c(sc2n1)CCCC3	Pf growth 48h inconclusive, Pf growth 96h 13µM
Cc1ccc(-c2nn3c(C)nnc3c3ccccc23)cc1S(=O)(=O)N1CCN(CCO)CC1	Pf growth 48h inconclusive, Pf growth 96h inconclusive (no result: Vaccinia Venus, VACV mCherry inh)
CCc1nnc(NC(=O)c2ccncc2)s1	none
COc1ccc(N2Nc3n[nH]c(N)c3N2)cc1	none (no result: Vaccinia Venus, VACV mCherry inh)
Cc1ccc(OCCCC(=O)Nc2ccc(S(N)(=O)=O)cc2)cc1	Pf growth 96h 14.7µM
CC(C)c1ccc(/C=C2\SC(N3CCCC3)=NC2=O)cc1	Pf growth 48h inconclusive, Pf growth 96h 3.7µM, VACV mCherry inh inconclusive
CCc1nnc(NC(=O)C(=O)c2cc(C)n(-c3ccccc3)c2C)s1	none (no result: Pf growth 48h, AMA1-RON2 inh, Pf growth 96h)
Cc1ccc(C(=O)NCCn2cc(SCC(=O)Nc3nnc(C)s3)c3ccccc32)cc1	Pf growth 96h 4.15µM (no result: Pf growth 48h)
CCN1C(=O)[C@H]2[C@H]3[C@H](O)[C@H](O)C/C(=N\O[C@H](C)c4cn([C@H](CO)Cc5ccccc5)nn4)[C@@H]3CC[C@H]2C1=O	none (no result: Vaccinia Venus, AMA1-RON2 inh, VACV mCherry inh)
CCOC(=O)c1ccc(N2CCN(c3cccc(Cl)c3)CC2)c(NC(=O)Nc2ccc(OC)cc2OC)c1	none (no result: Pf growth 48h, AMA1-RON2 inh, Pf growth 96h)
C=C1NN(CC#N)C(=O)N1c1ccc(OCc2ccccc2)cc1	none (no result: Pf growth 48h, AMA1-RON2 inh, Pf growth 96h)
COc1ccc([C@@H](C)NC(=O)CCc2nnc(-c3cc(C)on3)o2)cc1	Pf growth 96h 2.94µM
CCCSCCCNC(=O)c1ccccc1NC(=O)C1=CSCCO1	Pf growth 96h 13µM (no result: Vaccinia Venus, VACV mCherry inh)
CC(c1nnnn1C1CCCCC1)N(Cc1ccccc1)Cc1cccnc1 (stereo not given)	Pf growth 48h 10µM (no result: VACV mCherry inh)
COc1ccc(N2CCN(c3c4c(nc5nncn35)CCC4)CC2)cc1	Vaccinia Venus inconclusive (no result: Pf growth 48h, AMA1-RON2 inh, Pf growth 96h)
Cc1nn(-c2ccccn2)c2nc(-c3cccs3)cc(C(=O)NCc3ccco3)c12	Pf growth 96h 10.4µM (no result: Pf growth 48h)
Cc1ccc(C)c(N2CCN(C(=O)c3ccc4c(Cl)c5c(nc4c3)CCCC5)CC2)c1	none (no result: Pf growth 48h, AMA1-RON2 inh, Pf growth 96h)
CC(=O)c1ccc(N2CCN(c3nc4c(S(=O)(=O)c5ccc(C)c(C)c5)nnn4c4ccc(Cl)cc34)CC2)cc1	none (no result: Pf growth 48h, AMA1-RON2 inh, Pf growth 96h)
O=C(C1CCCCN1S(=O)(=O)c1ccccc1)N1CCN(C(c2ccccc2)c2ccccc2)CC1 (stereo not given)	Pf growth 48h 1.9µM, Pf growth 96h 1.9µM (no result: Vaccinia Venus, VACV mCherry inh)
CCc1cccc(NC(=O)CCS(=O)(=O)c2ccc(C)cc2)c1	none (no result: Pf growth 48h, AMA1-RON2 inh, Pf growth 96h)
CN1/C(=C\C(=O)C[n+]2cccc(Br)c2)C(C)(C)c2ccccc21	Pf growth 48h 2.3µM, Pf growth 96h 15µM, VACV mCherry inh inconclusive
COC(=O)c1ccc(NC(=O)C(C)Sc2nc(=O)cc(N)n2CCc2ccccc2)cc1 (stereo not given)	none (no result: Pf growth 48h, AMA1-RON2 inh, Pf growth 96h)
CN1C[C@@H]2C(c3ccc(Cl)nc3)C3(c4ccccc4)CC2(C3)[C@H]1c1ccccc1 (stereo not given in full)	Pf growth 48h 9.3µM, Pf growth 96h 13µM
COc1ccc2c(CNCc3ccco3)c(C(=O)O)n(Cc3ccc(F)cc3Cl)c2c1	none (no result: Pf growth 48h, AMA1-RON2 inh, Pf growth 96h)
Cc1nn(-c2ccccc2)c2nc(-c3ccncc3)cc(C(=O)NCc3ccco3)c12	Pf growth 48h 3.7µM, Pf growth 96h 10.4µM (no result: Vaccinia Venus, VACV mCherry inh)
CC(C)NC(=O)CCn1ccc2cc(S(=O)(=O)N3CCCC3)ccc21	none
O=C(c1ccccc1)N1CCCC(c2ccc(Cl)cc2)=N1	Pf growth 48h 15µM, Pf growth 96h 9.3µM
Cc1ccc(Cl)cc1N1CCN(C(=O)Cn2ncc3c([nH]c4ccccc43)c2=O)CC1	none (no result: Pf growth 48h, AMA1-RON2 inh, Pf growth 96h)
N=c1n(CCO)c2ccccc2n1Cc1ccccc1F	none (no result: Pf growth 48h, AMA1-RON2 inh, Pf growth 96h)
COc1ccccc1CNC(=O)C(=O)NCC(c1ccc2c(c1)OCO2)N1CCOCC1 (stereo not given)	none (no result: Pf growth 48h, AMA1-RON2 inh, Pf growth 96h)
Cc1ccc(NS(=O)(=O)c2ccc(NC(=O)N3CCCCC3)cc2)cc1	Pf growth 48h inconclusive, Pf growth 96h 1.5µM
CN(CCO)C(=O)c1cn(C2CCCN(Cc3ccc4ccccc4c3)C2)nn1 (stereo not given)	none (no result: Pf growth 48h, AMA1-RON2 inh, Pf growth 96h)
